# Shown are actives, neighbours in structure and some others; about 2.4% of the full set was active somewhere.
# D2 PAM-1: D2 dopamine receptor (human) potentiation; potentiation, % at 10 µM; P14416; HEK293 T-REx D2, calcium flux, EC20 dopamine potentiation; AID 485347; actives 0.34% (n = 340,000);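 active means potentiation over 3 SD above the plate norm, cut at about 30% in these data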
# Target sequence (P14416 whole entry, looked up): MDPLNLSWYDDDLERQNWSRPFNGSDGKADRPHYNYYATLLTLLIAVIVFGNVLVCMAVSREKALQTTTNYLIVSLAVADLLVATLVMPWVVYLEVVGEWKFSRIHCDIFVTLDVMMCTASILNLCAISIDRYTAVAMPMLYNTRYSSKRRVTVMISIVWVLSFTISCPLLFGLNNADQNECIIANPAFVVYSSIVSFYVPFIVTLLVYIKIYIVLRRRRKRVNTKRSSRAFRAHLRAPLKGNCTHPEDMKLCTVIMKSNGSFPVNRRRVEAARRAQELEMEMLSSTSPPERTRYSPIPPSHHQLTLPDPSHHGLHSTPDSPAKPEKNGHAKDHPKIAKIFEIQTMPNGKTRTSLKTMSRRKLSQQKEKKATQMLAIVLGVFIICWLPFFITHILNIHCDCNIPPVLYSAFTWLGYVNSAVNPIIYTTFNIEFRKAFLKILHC
#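 Using a no-wash calcium dye in inducible, force-coupled HEK293 Trex cells expressing D2, we tracked fluorescence each second for 180 s after compound, then for 180 s after EC20 dopamine to detect augmented signalling.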
# D2 ag-1: human D2 receptor agonism in beta-arrestin assay; P14416; AID 624465; activation, % (no concentration beside the values); actives 0.084% (n = 360,000); DiscoveRx PathHunter D2 beta-arrestin, luminescence, 90 min; 100% = 57 uM dopamine signal; in the data active means activation above about 40%
#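 DiscoveRx PathHunter D2 beta-arrestin cells (2,100/well) attached overnight, then compound-stimulated 90 min at 37 C in HBSS/10 mM HEPES/0.1% Tween-20 buffer; beta-galactosidase complementation read by luminescence after 1 h at ambient temperature. Dopamine 57 uM final (EC100) as control.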
# D2 ag-2: D2 dopamine receptor (human) agonism; P14416; HEK293 T-REx D2 cells, calcium flux agonist mode; activation, % at 2 µM; actives 0.53% (n = 340,000);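 active means activation over 3 SD above normal in the single-dose calcium agonist read, cut at about 30% in these data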
#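 Tetracycline-induced HEK293 Trex cells with D2 receptor force-coupled to calcium signaling, plated overnight at 30 C and loaded with no-wash calcium dye. Calcium flux read kinetically for 180 s after compound addition; responses flag agonists.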
# D2 PAM-2: human D2 receptor positive allosteric modulation; P14416; DiscoveRx D2 beta-arrestin cells, luminescence, 90 min; 100% = 57 uM dopamine signal; potentiation, % (test concentration not listed); actives 0.23% (n = 360,000); AID 624464; in the data active means potentiation above about 50%
#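 PathHunter beta-arrestin assay in DiscoveRx D2 cells. Compounds were added with an EC20 of dopamine (50 nM final) for 90 min at 37 deg C. Luminescence was read 1 h after detection reagent, with 57 uM dopamine as the EC100 control.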
# D2 antagonist: antagonizes the human D2 dopamine receptor | AID 485344 | HEK293 TREx D2 cells, calcium flux, dopamine EC80 | actives 2% (n = 340,000) | inhibition, % at 10 µM; in the data active means inhibition above about 30%; inactive means below that, where a call was filed
#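 Cells plated overnight at 30 C with tetracycline; no-wash calcium dye, 30–90 min RT; 10 s baseline; compound pinned; 180 s read; EC80 dopamine added; another 180 s read.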
# A number is an active result; i = inactive; ? = inconclusive; nt = no result given.
SMILES,D2 PAM-1,D2 ag-1,D2 ag-2,D2 PAM-2,D2 antagonist
CC1Cc2ccccc2N1C(=O)Cn1cc([N+](=O)[O-])cn1 (configuration not stated),i,i,i,i,38.7
O=C(Cc1ccccc1)NCC1COc2ccccc2O1 (configuration not stated),nt,i,nt,i,nt
COc1ccc(NC(=O)CN(C)C(=O)c2cc(S(=O)(=O)N(C)C)ccc2N2CCCC2)cc1,i,i,i,i,38.2
CCN1CCN(c2nc3c(S(=O)(=O)c4ccc(Br)cc4)nnn3c3ccsc23)CC1,i,nt,i,nt,nt
Cn1c(=O)n(-c2ccc3c(c2)OCO3)c2nc(-c3ccccc3)nc(C(N)=O)c21,i,nt,i,nt,nt
N#Cc1cccc(NC(=O)COC(=O)CCc2ccc(S(=O)(=O)N3CCOCC3)cc2)c1,i,i,i,i,34
CCc1ccc(NC(=S)NC2CCN(Cc3ccccc3)CC2)cc1,i,i,i,i,98
Cc1c(C(=O)N/N=C/c2ccoc2)cccc1[N+](=O)[O-],i,i,i,i,67.4
COc1ccc(C2=Nc3ccc(Br)cc3C(c3ccccc3)N2CC(=O)NN)cc1 (configuration not stated),i,i,nt,i,nt
Cc1cc(C)cc(NC(=O)C2CC3CCC2C3)c1 (configuration not stated),i,i,i,i,55.7
COCCNc1cc(N2CCN(C3CCCCC3)CC2)c2noc3c2c1C(=O)c1ccccc1-3,i,nt,i,nt,nt
Cc1ccc(C(=O)Nc2cc(C(F)(F)F)ccc2-n2cncn2)o1,i,i,i,i,i
CC(=O)N1c2c(cc(Br)cc2S(=O)(=O)NCc2ccccc2)CC1C (configuration not stated),nt,i,i,i,i
COc1ccc(CC(=O)NNC(=O)c2cc(C)oc2C)cc1OC,i,i,i,i,32
CNCCC=C1c2ccccc2CCc2ccccc21,i,i,i,i,42
FC(F)Oc1ccc(/C=N/c2c(-c3ccc(OC(F)F)cc3)nc3n2CCS3)cc1,34.6,i,i,i,i
FC(F)(F)c1cccc(CN2CCN(c3ncccn3)CC2)c1,nt,48.0,nt,?,nt
C=C(C)COc1ccc(-c2[nH]ncc2-c2ccc(OC)cc2)c(O)c1,i,i,nt,i,i
CN(C)S(=O)(=O)c1cccc(NC(=O)CNCC2CCCCC2)c1,i,i,i,i,55
CC(=O)N1CCN(C(=O)c2cc(S(=O)(=O)N(C)Cc3ccccc3)ccc2Cl)CC1,i,i,i,i,30
Cc1sc2c(c1C)c(=O)n(-c1ccc(Cl)cc1)c(=O)n2CC(=O)c1ccccc1,i,nt,i,nt,nt
CCCCCC(=O)Nc1cc(N(C)C)nc2ccccc12,i,i,i,i,35.2
O=C(Nc1nnc(C(F)(F)F)s1)c1ccc(Br)s1,i,i,i,i,35
CN(n1cnc2ccccc2c1=O)S(C)(=O)=O,nt,i,nt,i,nt
Cc1ccc(C(=O)C(C)OC(=O)CNS(=O)(=O)c2ccc(C)cc2)cc1 (configuration not stated),i,i,i,i,i
SMILES,D2 PAM-1,D2 ag-1,D2 ag-2,D2 PAM-2,D2 antagonist
O=C(CN1C(=O)c2ccccc2C1=O)N1CCCCC1,i,i,i,i,i
CC(C)COC(=O)n1c(SCC(N)=O)nc2ccccc21,i,i,i,i,i
COc1ccc(NC(=O)c2oc3ccccc3c2NC(=O)Cc2ccc(F)cc2)c(OC)c1,nt,nt,i,nt,nt
Clc1ccc(N2CCN(c3ncnc4c3nc3n4CCCC3)CC2)cc1,i,nt,nt,nt,nt
CCC(=O)Nc1cccc(NC(=O)c2ccccc2Cl)c1,nt,i,i,i,i
Cc1cccc(NC(=O)CNC(=O)CN2C(=O)NC3(CCCc4ccccc43)C2=O)c1C (configuration not stated),i,i,i,i,i
COc1ccc(C(=O)C2CCN(C(=O)c3ccco3)CC2)cc1,i,i,i,i,i
Cn1nnnc1SCC(=O)Nc1ccc(Br)cc1Cl,43.7,i,i,i,i
CCOC(=O)N1CCN(C(=O)C2CCN(S(=O)(=O)c3cc(C)ccc3OC)CC2)CC1,i,i,i,i,33.4
Brc1ccc(-c2cn3c(n2)SCC3)cc1,i,i,i,i,33
Cc1cc(C)c2sc(N(Cc3cccnc3)C(=O)CCOc3ccccc3)nc2c1,nt,nt,i,nt,nt
CCc1nc2ccccc2n2c(-c3ccccc3)c3c(=O)n(C)c(=O)n(C)c3c12,i,nt,i,nt,nt
CCOc1ccc(C(=O)O/N=C(\N)c2ccc([N+](=O)[O-])cc2)cc1OCC,i,?,i,58,i
COc1ccc(C(=O)NC2CC3CCCC(C2)N3Cc2ccccc2)cc1 (configuration not stated),i,i,i,i,82.3
CCCCN1C(=O)C(O)(c2c[nH]c3ccccc23)c2cc(Br)ccc21 (configuration not stated),i,nt,i,nt,nt
Nc1nn(-c2ccccc2)nc1C(=O)OCc1ccccc1Br,i,nt,i,nt,nt
CCn1c(=O)sc2cc(NS(=O)(=O)c3ccc(F)c(C)c3)ccc21,i,nt,i,nt,nt
CCOc1ccc(N2CC(C(=O)NCCN3C(=O)S/C(=C\c4ccc(OC)cc4)C3=O)CC2=O)cc1 (configuration not stated),i,i,i,i,i
COc1ccc(C2Nc3ccc(Br)cc3C(c3ccccc3)N2CC(=O)O)cc1 (configuration not stated),i,i,i,i,61.2
CC1CCCN(S(=O)(=O)c2ccc(C(=O)Nc3nnc(-c4ccccn4)o3)cc2)C1 (configuration not stated),i,i,i,i,34.6
CCn1ccc2c(OCC(=O)Nc3ccc(C)c(Cl)c3)cccc2c1=O,i,nt,nt,nt,nt
COc1ccc2oc(=O)cc(CN3CCN(c4ccc(F)cc4)CC3)c2c1,i,nt,nt,nt,nt
Fc1cccc(CN2CCC(Cc3ccccc3)CC2)c1,i,i,i,i,56
O=C(c1cncc(Br)c1)N1CCN(S(=O)(=O)c2ccccc2C(F)(F)F)CC1,i,i,i,i,40.4
CCc1ccccc1OCCCCN1CCCC1,i,i,i,i,46
COc1ccc2c(CNC3CCC(C)CC3)c(C(=O)O)n(Cc3ccccc3)c2c1 (configuration not stated),i,nt,i,nt,nt
COc1ccc(CN2CCC(Cc3ccccc3)CC2)cc1OC,i,i,i,i,i
